Assay results taken from PubChem BioAssay.
Activity calls are given as the source filed them.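 How the source made its calls, unless noted: active means NADPH fluorescence slope more negative than the mean of all samples by about 3 SD, 99.7% confidence; inactive means the rest.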

Tests used:
[1] = inhibitors of TNFa-induced NFkB p65 translocation, primary screen, imaging, HUVEC, MLSMR starter and 10KST1 sets (AID 438;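 active means inhibition above 20% together with a positive visual image hit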;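 further: compound added about 3h40 before a 20 min TNFalpha stimulation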;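 on inhibition: signal is the nuclear over cytoplasmic p65 intensity ratio per well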); settings: HUVEC TNFa-induced p65 nuclear translocation; cell count: measured here: nuclei count (cytotoxicity indicator), at 2.08 µM; inhibition: at 2 µM, stronger effect = higher value, 0% TNFa-plus-vehicle, 100% no-TNFa wells
[2] = inhibitors of mutant huntingtin aggregation, primary screen, imaging, exon1htt(103Q)mCFP cells, high-content imaging (AID 483;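 active means visual image review flags a hit and inhibition of aggregation exceeds 20%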;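 further: compound exposure lasted 3 days before fixation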;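 on nuclei count: percent of the per-plate median nuclei count of sample wells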); settings: exon1htt(103Q)mCFP cell line, aggregate imaging, at 2 µM; inhibition of aggregation: stronger effect = higher value; nuclei count: measured here: cell count, toxicity
[3] = inhibitors of E-selectin induction by TNFa, primary screen, imaging, HUVEC, immunofluorescence, MLSMR starter and 10KST1 sets (AID 487;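 active means visually confirmed hit in the image check and inhibition above 20%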;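 on inhibition: signal is fraction of cell area covered by stained E-selectin grains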;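 on nuclei count: 100% = median nuclei count of all wells on the same plate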); settings: HUVEC TNFalpha-induced E-selectin immunofluorescence imaging, at 2 µM; inhibition: stronger effect = higher value; nuclei count: measured here: cell number, toxicity
[4] = target: Voltage-gated potassium channel subunit beta-2 (Rattus norvegicus) (UniProt P62483); assay: KvBeta enzyme negative modulators, primary screen, biochemical, NADPH fluorescence (AID 622;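 active means fluorescence slope higher than the sample average by over 3 SD, cut at about -0.22 in these data, passing the limit was not always enough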;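 further: slope of raw intensity against log time taken from 70 to 1610 s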); settings: recombinant KvBeta, 4-cyanobenzaldehyde reduction, at 10 µM, stronger effect = higher value
Voltage-gated potassium channel subunit beta-2 (Rattus norvegicus), sequence (P62483 whole entry, looked up): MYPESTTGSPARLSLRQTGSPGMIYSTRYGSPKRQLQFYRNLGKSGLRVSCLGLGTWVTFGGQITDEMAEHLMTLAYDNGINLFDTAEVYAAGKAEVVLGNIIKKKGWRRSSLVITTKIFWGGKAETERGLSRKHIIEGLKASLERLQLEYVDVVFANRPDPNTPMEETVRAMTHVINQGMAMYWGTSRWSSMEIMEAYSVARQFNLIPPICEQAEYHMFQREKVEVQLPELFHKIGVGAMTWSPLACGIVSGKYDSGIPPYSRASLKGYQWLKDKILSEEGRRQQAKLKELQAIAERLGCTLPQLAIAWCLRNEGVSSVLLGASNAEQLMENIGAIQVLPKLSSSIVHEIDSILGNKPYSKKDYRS

[5] = target: Voltage-gated potassium channel subunit beta-2 (Rattus norvegicus) (UniProt P62483); assay: KvBeta positive modulators, primary screen, biochemical, NADPH fluorescence (AID 623); settings: Recombinant KvBeta, NADPH fluorescence decrease slope, 10 min; at 10 µM; stronger effect = lower value;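 further: fluorescence intensity change per second fitted from 20 to 320 s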
[6] = target: Alpha-2C adrenergic receptor (Homo sapiens) (UniProt P18825); assay: modulators of alpha2C/GIRK thallium flux, primary screen, cell-based, HEK293 alpha2C/GIRK1/2 (AID 624;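 active means fluorescence slope after compound addition differing from the mean of all screened samples at 99.7% confidence, in either direction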;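 further: slope of fluorescence ratio to pre-addition baseline per second over 15 to 24 s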); settings: thallium flux BTC fluorescence, at 10 µM, actives lie on both sides
Alpha-2C adrenergic receptor (Homo sapiens), sequence (P18825 whole entry, looked up): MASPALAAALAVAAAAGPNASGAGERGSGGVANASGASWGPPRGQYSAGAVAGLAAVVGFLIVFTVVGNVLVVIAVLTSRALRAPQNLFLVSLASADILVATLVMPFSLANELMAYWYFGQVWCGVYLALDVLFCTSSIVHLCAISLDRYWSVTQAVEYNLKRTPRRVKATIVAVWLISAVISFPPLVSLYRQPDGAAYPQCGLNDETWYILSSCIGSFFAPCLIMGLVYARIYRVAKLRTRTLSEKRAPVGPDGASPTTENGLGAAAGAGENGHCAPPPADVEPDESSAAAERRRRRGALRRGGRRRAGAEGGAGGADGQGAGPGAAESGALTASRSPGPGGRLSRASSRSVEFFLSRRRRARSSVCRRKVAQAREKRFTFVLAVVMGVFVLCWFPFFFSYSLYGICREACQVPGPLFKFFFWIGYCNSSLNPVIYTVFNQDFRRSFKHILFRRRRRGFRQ

[7] = inhibitors of Sendai virus-induced IRF3 signaling, primary screen, TLR/RLR signaling modifier project, cell-based, Sendai virus stimulus, luciferase, 10K MLSCN set (AID 602276;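 active means inhibition at or above 50% at 10 µM; inactive means inhibition below 50%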;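 further: firefly luciferase from ISG56 promoter only with Renilla not read in this screen; 0% = Sendai virus plus DMSO and 100% = medium plus DMSO without virus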); settings: HEK293 RL24 IRF3 luciferase reporter, at 10 µM, stronger effect = higher value
[8] = inhibitors of poly I:C-induced TLR3 signaling, primary screen, cell-based, poly I:C stimulus, luciferase, 10K MLSCN set (AID 602277;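 active means inhibition of the reporter signal at or above 50%; inactive means inhibition below 50%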); settings: HEK293-TLR3 RL24 IRF3 luciferase reporter, at 10 µM, stronger effect = higher value

| Structure (SMILES) | cell count [1] | inhibition [1] | inhibition of aggregation [2] | nuclei count [2] | inhibition [3] | nuclei count [3] | fluorescence slope [4] | NADPH fluorescence slope [5] | slope [6] | inhibition [7] | inhibition [8] |
| --- | --- | --- | --- | --- | --- | --- | --- | --- | --- | --- | --- |
| COc1cc(C(c2sc3nc(C)nn3c2O)N2CC(C)CC(C)C2)cc(OC)c1OC (centres undefined) | 468 | -3.4% (inactive) | -10.7% (inactive) | 114% | -18.2% (inactive) | 109% | -0.505 (inactive) | -0.00015 (inactive) | 0.00579 (inactive) | 9.58% (inactive) | 18.7% (inactive) |
| CCN(CC)C1CCCCC1NS(=O)(=O)c1ccc(Cl)cc1 (centres undefined) | 528 | -9.2% (inactive) | 14.4% (inactive) | 96.8% | -17.6% (inactive) | 82.7% | -0.538 (inactive) | -1.7e-06 (inactive) | 0.00692 (inactive) | 45.1% (inactive) | 28% (inactive) |
| CCN(CC)CCCN1C(=O)C(=O)/C(=C(/O)c2ccc3c(c2)OCO3)C1c1ccccn1 (centres undefined) | 621 | 1.8% (inactive) | 21.9% (inactive) | 85.9% | -18.3% (inactive) | 90.7% | -0.495 (inactive) | -4.9e-05 (inactive) | 0.00526 (inactive) | -5.97% (inactive) | 12.1% (inactive) |
| S=c1[nH]nc(Cc2ccccc2)n1-c1ccccc1 | 664 | -5.5% (inactive) | -9.4% (inactive) | 111% | 14.9% (inactive) | 106% | -0.367 (inactive) | -3.9e-05 (inactive) | 0.00525 (inactive) | 9.34% (inactive) | 20.2% (inactive) |
| CCN(CC)CCNC(=O)c1ccc(N2CCCCC2)c(NS(=O)(=O)c2ccc(C)cc2)c1 | 370 | 6.9% (inactive) | 1.6% (inactive) | 97.8% | -16% (inactive) | 122% | -0.557 (inactive) | -3.5e-05 (inactive) | 0.00347 (inactive) | 13.5% (inactive) | 13.1% (inactive) |
| FC(F)(F)c1cc(-c2ccccc2)nc(N2CCCCC2)n1 | 286 | 3.3% (inactive) | 3.7% (inactive) | 100% | -8.9% (inactive) | 105% | -0.578 (inactive) | -3.3e-05 (inactive) | 0.00434 (inactive) | 12.9% (inactive) | 12.8% (inactive) |
| CCOc1cc(C(=O)Nc2ccon2)cc(OCC)c1OCC | 795 | 0.3% (inactive) | -40.4% (inactive) | 104% | -35.9% (inactive) | 108% | -0.387 (inactive) | 1.3e-05 (inactive) | 0.00341 (inactive) | 17.9% (inactive) | 15.6% (inactive) |
| CCN(CC)CCOC(=O)c1ccc(NC(=O)COc2cc(=O)n(CC)c3ccccc23)cc1 | 386 | 6.7% (inactive) | -6.9% (inactive) | 108% | -26.7% (inactive) | 117% | -0.514 (inactive) | 4.9e-05 (inactive) | 0.00772 (inactive) | -1.28% (inactive) | -7.01% (inactive) |
| CSc1ccc(S(=O)(=O)Nc2cccc(F)c2)cc1 | 342 | 1% (inactive) | -4.6% (inactive) | 82.9% | -34.7% (inactive) | 96.9% | -0.408 (inactive) | -5.1e-05 (inactive) | 0.00352 (inactive) | 15.7% (inactive) | 26.6% (inactive) |
| Oc1ccc(N2CCN(C(c3ccncc3)c3nnnn3C3CCCC3)CC2)cc1 (centres undefined) | 661 | -18.3% (inactive) | -5.2% (inactive) | 101% | -67.5% (inactive) | 115% | -0.502 (inactive) | -4.4e-05 (inactive) | 0.00598 (inactive) | 17% (inactive) | 26.3% (inactive) |
| O=C(OCC(=O)N1CCCCCC1)c1cccs1 | 295 | 7.1% (inactive) | 3.3% (inactive) | 103% | 4.3% (inactive) | 107% | -0.53 (inactive) | -5.7e-05 (inactive) | 0.00485 (inactive) | -20.1% (inactive) | -75.3% (inactive) |
| COc1ccc(N2CCN(C(c3ccccc3)c3sc4nc(C)nn4c3O)CC2)cc1 (centres undefined) | 694 | -12.9% (inactive) | -0.9% (inactive) | 112% | -21.7% (inactive) | 96.4% | -0.452 (inactive) | -4.8e-05 (inactive) | 0.00526 (inactive) | 8.1% (inactive) | 11.1% (inactive) |
| Nc1ncnc2nc(Sc3ccc(Cl)cc3)[nH]c12 | 645 | -8.5% (inactive) | -5.4% (inactive) | 108% | -12.5% (inactive) | 108% | -0.555 (inactive) | -6.5e-06 (inactive) | 0.00627 (inactive) | 10.1% (inactive) | 12.5% (inactive) |
| CC1CC(NC(=O)c2cnc3n(c2=O)CCS3)CC(C)(C)C1 (centres undefined) | 626 | -2.3% (inactive) | -23.1% (inactive) | 113% | -37.1% (inactive) | 112% | -0.56 (inactive) | -4.4e-05 (inactive) | 0.00953 (inactive) | 16.9% (inactive) | 38.3% (inactive) |
